Most compounds without a hit are left out; they make up all but 4% or so of the library.
GALC G270D act = raises human GALC G270D mutant activity in cells; Potency, µM (highest dose often 57.5 µM), actives largely listed as activators; 145M-Twi-hGALC-G270D cells (Twitcher mouse brain line with human GALC G270D), HMU-beta-Gal fluorescence, 48 h; P54803; hit rate 0.1% among 45,000; note: potency is the fitted concentration of half-maximal effect; 0% is about no effect; nearly all actives have a fitted effect of over 65% in size
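Fluorescence readout: HMU-β-gal cleavage by mutant GALC (0.1 mM final, citrate/phosphate pH 5.2 with 1 mg/mL taurocholate), stopped with carbonate/bicarbonate plus Triton X-100. Cells: murine Twitcher 145M-Twi expressing human G270D GALC; qHTS for activators.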
DRV1 agonist = agonists of human resolvin D1 receptor DRV1 (GPR32); O75388; CHO-K1 GPR32 beta-arrestin PathHunter luminescence, 90 min; zero percent set by DMSO-only wells; activation, % at 76.9 µM; hit rate 2.5% among 48,000; AID 1346428;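 active = activation of at least 60% and not above a set upper limit, about 1 call in 100 departs from these limits; inconclusive = activation of 40% to 60%, or above that upper limit; inactive = activation under 40%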; note: 0% is about no effect
Target sequence (O75388 whole entry, looked up): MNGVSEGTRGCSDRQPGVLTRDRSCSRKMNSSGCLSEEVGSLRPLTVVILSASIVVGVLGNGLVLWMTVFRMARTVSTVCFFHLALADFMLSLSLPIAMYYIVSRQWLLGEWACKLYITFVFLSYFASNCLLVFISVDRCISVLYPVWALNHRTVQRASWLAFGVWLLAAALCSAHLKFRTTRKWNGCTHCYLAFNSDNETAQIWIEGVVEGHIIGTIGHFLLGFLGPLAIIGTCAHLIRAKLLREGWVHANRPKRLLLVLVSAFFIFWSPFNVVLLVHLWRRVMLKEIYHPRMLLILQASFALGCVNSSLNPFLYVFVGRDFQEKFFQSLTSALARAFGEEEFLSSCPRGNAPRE
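Cells are plated overnight, treated with compounds in DMSO for 90 minutes at 37 °C, and developed with PathHunter detection reagent for 1 hour before luminescence is read; signal reflects beta-arrestin binding to GPR32 in engineered CHO-K1 cells.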
NTMT1 inh = blocks human N-terminal methyltransferase 1 activity | Q9BV86 | NTMT1 MTase-Glo SAH luminescence, purified enzyme | Potency, µM (top dose mostly 114 µM), for inactives: at the top dose activity change, negative = inhibition, most hits filed as inhibitors | hit rate 2.5% among 59,000;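 note: potency is the fitted concentration of half-maximal effect; plate controls were DMSO vehicle for no effect and no enzyme for full effect; nearly all actives have a fitted effect of over 65% in size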
Target sequence (Q9BV86 whole entry, looked up): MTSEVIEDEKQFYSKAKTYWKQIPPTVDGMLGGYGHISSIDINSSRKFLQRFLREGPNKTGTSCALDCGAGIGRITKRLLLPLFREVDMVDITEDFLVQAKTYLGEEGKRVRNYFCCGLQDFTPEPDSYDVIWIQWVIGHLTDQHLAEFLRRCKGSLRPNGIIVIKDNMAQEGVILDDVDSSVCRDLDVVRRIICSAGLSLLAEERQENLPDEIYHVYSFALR
SKOV3 invasion = blocks SKOV3ip1 adhesion and invasion in omental model | SKOV3ip1-GFP adhesion/invasion on 3D omental model, fluorescence | Potency, µM (titrated, usually from 45.8 µM), for inactives: at the highest dose activity change, negative = inhibition, most hits filed as inhibitors | hit rate 0.1% among 46,000;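 note: potency is the fitted concentration of half-maximal effect; plate controls were DMSO wells for no effect and tomatine positive control wells for full effect; nearly all actives have a fitted effect of over 65% in size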
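Primary human omental fibroblast/mesothelial 3D culture pre-formed 48 h. SKOV3ip1-GFP cells added with compounds (0.36-46 umol/L), incubated 2 h RT/16 h 37 C, fixed; GFP cells quantified at 488/509 nm.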
p53null 39C tox = p53 null cell cytotoxicity, nonpermissive temperature; H1299 p53-null (neo) cells, 39C, ATPlite viability, 24 h; Potency, µM (titrated, usually from 46.1 µM), for the others: top-dose activity, negative = cell killing, usual class: cytotoxic; hit rate 0.97% among 55,000;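 note: potency is the fitted concentration of half-maximal effect; 0% = DMSO only and -100% = full killing by 100 µM tamoxifen; nearly all actives have a fitted effect of over 50% in size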
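H1299 lung cancer cells, p53-null (H1299-neo) or expressing p53 A138V (H1299-p53A138V), were plated overnight at 37C, then exposed to compounds at up to 46 uM for 24 hr at 39C. Viability was read by ATP-based luminescence.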
p53null 32C kill = kills p53 null cells at the permissive temperature; H1299-neo p53 null cells, ATP luminescence, 24 h, 32C; Potency, µM (highest dose often 46.1 µM), inactives show at the top dose activity change, negative = cytotoxicity, most hits filed as cytotoxic; hit rate 0.62% among 55,000; AID 903;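 note: potency is the fitted concentration of half-maximal effect; 0% = DMSO only and -100% = full killing by 100 µM tamoxifen; nearly all actives have a fitted effect of over 55% in size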
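ATP-content luminescence in p53-null H1299-neo cells after 24 h compound exposure (up to 46 uM) at 32C permissive temperature; 0% and 100% killing set by DMSO and 100 uM tamoxifen; Hill-equation AC50.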
The depositor's hits bear a star; i = inactive; u = inconclusive; x = no result given; ! = not confirmed by another sample; [ ] = another dose, or the depositor's remark. Unless noted, calls come from the whole dose curve; as a rule, active = well fitted curve in the direction sought with a large enough effect; inconclusive = small, poorly fitted or top-dose-only effect, or another doubt; inactive = no such curve, though single readings can be large; an effect the other way counts as inactive or inconclusive.

SMILES	GALC G270D act	DRV1 agonist	NTMT1 inh	SKOV3 invasion	p53null 39C tox	p53null 32C kill
Cc1cccc(C)c1Nc1c(-c2ccccc2Cl)nc2cnccn12	22.4µM*	10.7	-18.7%	i	-5.5%	22.4%
CC1CCCN(C(=O)c2cc3c(Cl)nc4ccccc4c3s2)C1 (stereo unspecified)	i	107.5*	u	-1.2%	-14.3%	-4.2%
CCc1ccc(Sc2cc(C(=O)NC(C)CC)c3ccccc3n2)cc1 (stereo unspecified)	i	74.7*	2.1%	-3.6%	6.3%	5.2%
O=C(O)c1ccc(-c2c[nH]c3ncc(-c4ccccc4)cc23)cc1C1CCCC1	x	x	25.1µM*	-10.4%	x	x
CN1CCN(Cc2c(O)ccc3cc(-c4ccccc4)c(=O)oc23)CC1	i	3.7	-2.9%	-1.8%	-28.8%	9.1%
c1ccc(Cn2ncc3c(N4CCOCC4)ncnc32)cc1	x	x	x	x	-1.1%	8.4%
O=C(Nc1ccc2oc(-c3cccnc3)nc2c1)c1ccc(-c2ccc(Cl)cc2)o1	i	32.9	u	7.8%	21.0%	1.0%
Cc1cc(C)cc(N(CC(=O)Nc2ccc(C(F)(F)F)cc2)S(=O)(=O)c2c(C)[nH]c(=O)[nH]c2=O)c1	i	112.5*	-10.0%	1.4%	-44.3%	-8.6%
CCCCc1ccc(C(=O)Nc2cc(-c3ccc(Cl)cc3)nn2-c2ccc(Cl)cc2)cc1	x	x	6.8%[57.5 µM]	x	x	x
COc1ccc2[nH]cc(CCNC(=O)Nc3cccc(F)c3)c2c1	i	93.2*	-0.9%	2.8%	-20.1%	8.5%
COc1cccc(CNc2ccc(S(=O)(=O)Nc3ncc(C)s3)cc2)c1O	x	x	-1.3%	x	x	x
CCCOc1ccc(-c2nc3ccccc3c(=O)o2)cc1	i	41.9	-19.8%	i	5.01µM*	15.8µM*
COc1ccc(OC)c(NC(=O)Cn2cnc3ccc(S(=O)(=O)N4CCC(C)CC4)cc3c2=O)c1	i	-14.2	0.1%	i	x	x
Cc1ccc(/C=C/C(=O)Nc2ccccc2C(N)=O)o1	i	17.5	u	0.7%	10µM*	12.6µM*
CC1=CC(=O)[C@]2(O[C@@H]3O[C@@H](C)[C@H](O)[C@@H](O)[C@H]3O)C=CO[C@@H](O[C@@H]3O[C@H](CO)[C@@H](O)[C@H](O)[C@H]3O)[C@H]12	x	x	11.4%[29.8 µM]	x	x	x
C=Cc1ccc(Cn2c(C(=O)O)c(CNCc3ccc(F)cc3)c3ccc(C)cc32)cc1	i	90.9*	1.4%	u	u	46.8%
COC(=O)c1ccc(NC(=O)C2CCCN2S(=O)(=O)c2ccc(F)cc2)cc1 (stereo unspecified)	x	x	x	x	16.7%	10.9%
CCN(CC)CCOc1ccccc1C(=O)CCc1ccccc1	i	106.8*	23.7%[57.5 µM]	x	x	x
Cc1ccc2scc(N3CCCCC3)c(=O)c2c1	i	-19.4	u	4.1%	12.6µM*	10µM*
NC(=O)CSc1nc2ccc(NC(=O)COc3ccccc3)cc2s1	i	69.7*	19.5%	-6.9%	-4.2%	-18.8%
C=CC(=O)N1CCC(C2CCNc3c(C(N)=O)c(-c4ccc(Oc5ccccc5)cc4)nn32)CC1 (stereo unspecified)	x	x	-4.2%	x	x	x
CNc1oc(-c2cccc3ncccc23)nc1C#N	x	x	-3.1%	x	x	x
CC1=CC(=O)c2ccccc2C1=O	i	62.4*	u	u	x	x
Cc1cccc(C)c1Nc1c(-c2ccccn2)nc2ccc(Cl)cn12	i	-22.4	12.6%	1.3%	-12.4%	6.1%
CCCN(CCC)C(=O)C1=Cc2ccc(-c3ccc(C(=O)N4CCCC4)cc3)cc2N=C(N)C1	x	x	-18.6%	x	x	x
SMILES	GALC G270D act	DRV1 agonist	NTMT1 inh	SKOV3 invasion	p53null 39C tox	p53null 32C kill
COc1cccc2sc(NC(=O)c3ccc4c(c3)OCCO4)nc12	i	44.8	-1.7%	i	7.94µM*	7.94µM*
O=C(OCC1=CC(Cl)C(O)C(OC(=O)c2ccccc2)C1O)c1ccccc1 (stereo unspecified)	x	x	8.3%[12.6 µM]	x	x	x
Cc1ccccc1Nc1c(-c2ccc(N3CCOCC3)cc2)nc2ccc(Br)cn12	i	-29.3	-6.6%	-14.6%	10µM*	u
N[C@H](Cc1ccccc1)C(=O)Nc1ccc(Cl)cc1C(=O)c1ccc[nH]1	x	x	28.2µM*	x	x	x
CSc1n[nH]c(NCc2ccc(Cl)cc2)n1	x	x	x	x	2.7%	-26.2%
COc1ccc(NC(=O)C2CCN(c3ccc(Sc4ccc(C)cc4)nn3)CC2)cc1	i	63.7*	1.2%	-7.4%	23.1%	-1.0%
Cc1cccc(CNc2ncnc3ccc(-c4cccc(C)c4)cc23)c1	x	x	-0.8%	x	x	x
CCOC(=O)c1cccc(NC(=O)c2cc3cc4cc(OC)ccc4nc3s2)c1	i	100.8*	-8.6%	17.0%	7.3%	-4.3%
C=CCc1ccccc1OCCSc1nc(-c2cccs2)nc2cc(=O)[nH]n12	x	85.6*	x	i	0.7%	-3.5%
O=C1NC(=O)/C(=C\c2ccc(-c3ccc(F)cc3O)o2)S1	x	x	28.2µM*	x	x	x
CCOC(=O)C(Cc1ccccc1)NC(=O)Cn1nnc(-c2ccc(C)cc2)n1 (stereo unspecified)	i	61.9*	2.8%	2.5%	-6.4%	-2.6%
O=C(COc1ccc(F)cc1)NC1CC(=O)N(c2ccc3c(c2)OCCO3)C1 (stereo unspecified)	i	115.5*	3.4%	5.5%	0.1%	-7.9%
COc1ccc(NC(=O)c2c(NC(=O)c3ccncc3)sc3c2CCC(C(C)(C)C)C3)cc1 (stereo unspecified)	i	65.7*	18.0%	-6.7%	23.5%	18.3%
CCc1cccc(NC(=O)COc2cc(=O)n(CC)c3ccccc23)c1	i	11.2	16.3%	-7.7%	-9.2%	-2.8%
CC(=O)c1ccc(N2CCN(C(=S)Nc3cc(C)ccc3C)CC2)cc1	x	x	x	x	-3.0%	-7.1%
c1ccc2cc(OCc3nc4ccccc4[nH]3)ccc2c1	x	x	x	x	11.2µM*	11.2µM*
Cc1ccc(C)c(Cn2c(=O)n(CCCCC(=O)NCc3ccc4c(c3)OCO4)c(=O)c3ccccc32)c1	i	-27.8	89.1µM*	i	-11.6%	11.3%

Screens as filed in PubChem BioAssay.
